# Screens (PubChem)
# Sampled rows, rich in hits. Any-hit rate of the full collection: about 0.9%.
# E coli growth-1: bacterial growth inhibition, counter-screen for AddAB inhibitors. hit rate 0.27% among 330,000. E. coli V3065 growth, OD600 absorbance, 18 h. AID 449728. inhibition, % at 11.9 µM;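 active = inhibition above the campaign's mean inhibition across all tested compounds plus 3 SD, cut at about 9.9% in these data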;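 note: uninfected addAB+ strain grown without phage in ampicillin broth; 0% = DMSO wells and 100% = ciprofloxacin 0.95 µg/ml wells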
# phage Ecoli inh: E. coli growth loss with phage present. hit rate 0.26% among 360,000. growth absorbance. inhibition, % at 11.9 µM; in the data active = inhibition above about 11%
# Tat export inh: E. coli Tat transport inhibition. E. coli MC4100 TorA-mCherry Tat export, fluorescence. inhibition, % at 10 µM. AID 488895. hit rate 0.036% among 340,000;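 active = mean replicate inhibition at least 50% and at least half of replicates individually reaching 50%; inconclusive = only one of the two criteria met; inactive = neither criterion met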;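 note: exported cargo escapes ClpAP degradation while cytoplasmic cargo is degraded and loses fluorescence; 0% = median of neutral control wells and 100% = median of NaSCN control wells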
# E coli growth-2: inhibitors of Escherichia coli growth; OD600, 23 h; stronger effect = lower value; OD600 absorbance (no concentration beside the values); hit rate 0.21% among 330,000; AID 1053175;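 active = OD600 absorbance below the run mean of sample wells minus 3.6 SD, in any replicate, cut at about 0.56 in these data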
# AddAB inh: less growth of phage-infected E. coli with AddAB; E. coli expressing H. pylori AddAB, absorbance growth; inhibition, % at 11.9 µM; hit rate 0.29% among 330,000; AID 435030; in the data active = inhibition above about 12%;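 note: 0% = vehicle wells of infected cells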
# Calb FLC: affects C. albicans growth with fluconazole | C. albicans CaCi-2 (fluconazole-resistant clinical isolate) + fluconazole, Alamar Blue growth, 48 h | growth inhibition, % (concentration not given with the values) | hit rate 0.57% among 300,000;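 active = growth inhibition above about 58% in most replicates, limit read from the data, passing the limit was not always enough; inconclusive = exactly half the replicates above a set limit; inactive = most replicates below a set limit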;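 note: all wells also contain fluconazole at 8 µg/ml as a sub-toxic cotreatment; 0% = median of DMSO wells and 100% = median of geldanamycin control wells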
# Active calls of the source: *; i = inactive; ? = inconclusive; / = no result shown.
SMILES,E coli growth-1,phage Ecoli inh,Tat export inh,E coli growth-2,AddAB inh,Calb FLC
O=c1cc(CSc2nnc(Nc3ccccc3)s2)nc2sccn12,2,4,-8,0.68,1,/
O=C(CN1CCCc2ccccc21)NC(=O)NCc1ccccc1,3,1,11,0.72,0,-4
CCCCn1c(CN2CCN(C(=O)OCC)CC2)nc2c1c(=O)n(C)c(=O)n2C,-2,3,-2,0.75,2,102*
Cc1ccc2c(c1)c(/C=C/c1cc[n+](C)cc1)c(C)n2C,/,0,-11,/,/,89*
CCCCC(=O)NC(=S)Nc1cccc(NC(=O)c2ccco2)c1,1,2,-5,0.71,3,89*
CCC(=O)N1CCN(c2ccnc3cc(Cl)ccc23)CC1,0,1,0,0.7,1,2
CCCCC1S/C(=N/N=C/c2ccco2)NC1=O (stereo not drawn),-3,3,-1,/,-2,100*
O=C1NC(=O)/C(=C/c2cccc3ccccc23)S1,0,1,2,0.61,0,107*
O=C(NN=Cc1ccncc1)c1ccc(COc2cccc3cccnc23)cc1,/,/,/,0.73,/,/
Cc1ccc(Cl)cc1N1CCN(C(=O)C(=O)N2CCCCC2)CC1,-2,7,14,0.7,5,-1
O=C(NCCc1ccccc1)c1c(O)c2cccc3c2n(c1=O)CC3,0,6,-1,0.65,5,90*
COc1ccccc1C(=O)NCC(=O)NN=Cc1cccc(Cl)c1,/,/,/,0.68,/,/
Cc1ccc2nc(SCC(=O)Nc3ccc4c(c3)OCCO4)[nH]c2c1,0,-1,-1,0.65,1,5
CSCCC1NC2(C(=O)Nc3c(C)cc(Cl)cc32)[C@@H]2C(=O)N(C3CCCC3)C(=O)[C@H]12 (stereo partly drawn),-2,3,8,0.65,-1,84*
Cc1cc(C)c(S(=O)(=O)/N=C2/C=C(Sc3ncn[nH]3)C(=O)c3ccccc32)cc1C,4,11*,-9,/,5,/
NC(N)=N/N=C/c1ccccc1Cl,13*,i,-3,/,i,1
O=C1C2C3C=CC(C4CC34)C2C(=O)N1N=Cc1ccc([N+](=O)[O-])o1 (stereo not drawn),/,/,/,0.5*,/,/
COc1ccc(C=NNc2nc(C(=O)O)cs2)cc1,/,/,/,0.71,/,/
CCCOc1ccc(/C=N/NC(=S)Nc2ccccc2[N+](=O)[O-])c(O)c1,11*,7,/,/,10,34
CCOC(=O)C1CCN(C(=O)c2ccc3c(=O)n4nc(Nc5ccccc5OC)sc4nc3c2)CC1,/,-2,/,/,/,/
O=c1[nH]c(=O)n(C2OC(CO)C(O)C(O)C2O)cc1F (stereo not drawn),/,4,/,/,/,/
Cc1cc(Cl)ccc1OCc1cn2cccnc2n1,-2,3,-6,0.68,-1,61*
CCCCCn1c(CN2CCN(CCO)CC2)nc2c1c(=O)n(C)c(=O)n2C,1,0,3,0.69,-1,-2
COC(=O)c1ccc(NS(=O)(=O)c2cc(-c3cc(C)no3)ccc2OC)cc1,1,2,2,0.68,2,88*
O=C(Nc1ccc(Cl)cc1)Nc1ccc2c(c1)N1CCN=C1S2,3,8,4,0.5*,1,17
SMILES,E coli growth-1,phage Ecoli inh,Tat export inh,E coli growth-2,AddAB inh,Calb FLC
COC(=O)c1ccc(-n2c(C)cc(C=Nn3cnnc3)c2C)cc1,/,/,/,0.71,/,/
CCc1ccc(C(=O)NNc2ccc(S(N)(=O)=O)cc2)cc1,-3,1,-10,0.6,0,8
CCC(C)N(C(=O)COC(=O)CNC(=O)c1ccccc1F)C1CCS(=O)(=O)C1 (stereo not drawn),0,2,-14,0.69,-2,25
COC(=O)N/N=C/c1ccc(-c2cccc(Cl)c2)o1,1,3,-1,/,1,?
COc1ccc(NC(=O)Nc2nc3c(s2)CCCC3)cc1,2,8,-1,0.64,2,80*
O=C(NNC(=O)C1C2CCC(C2)C1C(=O)O)c1ccc(Br)o1 (stereo not drawn),-2,/,/,/,3,100*
CCn1cc(C(=O)NNC(=O)c2ccc(Cl)cc2)c(=O)c2ccc(C)nc21,1,/,0,0.38*,2,1
COc1ccccc1C=NNC(=O)c1cccc(NC(=O)c2ccccc2Cl)c1,/,/,/,0.72,/,/
O=C(c1ccc(C(=O)N2CCN(c3ccccc3F)CC2)nc1)N1CCN(c2ccccc2F)CC1,-2,0,0,0.72,-1,95*
O=C(NN=Cc1cc(Br)ccc1O)Nc1ccccc1,/,/,/,0.6,/,/
